# Source: PubChem (National Center for Advancing Translational Sciences (NCATS))
# Rows were chosen to be rich in hits. Some 19% of all compounds tested hit in one or more screens of this group.
# TGFb inhibitor – qHTS for Inhibitors of TGF-b. 410,000 tested, 1.2% active. AID 588855, 2011. Potency, µM (series often up to 46.1 µM), without a hit: at the highest dose activity, negative = inhibition, most hits filed as inhibitors. HepG2 CAGA-GFP TGF-b/SMAD3 reporter, GFP fluorescence, 18 h; TGF-beta stimulated, 500 pg/mL final; also: potency is read from the fitted curve at half-maximal effect; % is scaled to controls: 0 for no effect and ±100 for the full control effect; nearly all actives have a fitted effect of over 65% in size
#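 Per well, imaged GFP fluorescence of HEPG2 CAGA-GFP cells gives the signal; cells get compound, then TGF-beta (500 pg/mL final), 18 h at 37 degrees C; %Activity versus -TGF-beta and +DMSO controls.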
# HepG2 tox – qHTS for Inhibitors of TGF-b: Cytotox Counterscreen. HepG2 CAGA-GFP viability, ATP luminescence, 18 h. Potency, µM (highest dose often 46.1 µM), inactives show top-dose activity change, negative = cytotoxicity, usual class: cytotoxic. 410,000 tested, 0.76% active; also: potency is read from the fitted curve at half-maximal effect
#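 CellTiter-Glo luminescence gave cytotoxicity after 18 hours at 37 degrees C. The cells were HepG2 CAGA-GFP in 1% FBS DMEM, stimulated with 500 pg/mL TGF-beta after compound addition. %Activity was normalised to no-cell wells (complete cell-killing) and DMSO (no toxicity), and curves were fitted and classified.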
# TDP1 block – qHTS Assay for Inhibitors of Tyrosyl-DNA Phosphodiesterase (TDP1). recombinant TDP1, AlphaScreen DNA substrate cleavage. Potency, µM (series often up to 130 µM), for inactives: at the highest dose activity change, negative = inhibition, most hits filed as inhibitors. 350,000 tested, 0.28% active; also: potency is read from the fitted curve at half-maximal effect; % is scaled to controls: 0 for no effect and ±100 for the full control effect; nearly all actives have a fitted effect of over 40% in size
# Target sequence (Q9NUW8 whole entry, looked up): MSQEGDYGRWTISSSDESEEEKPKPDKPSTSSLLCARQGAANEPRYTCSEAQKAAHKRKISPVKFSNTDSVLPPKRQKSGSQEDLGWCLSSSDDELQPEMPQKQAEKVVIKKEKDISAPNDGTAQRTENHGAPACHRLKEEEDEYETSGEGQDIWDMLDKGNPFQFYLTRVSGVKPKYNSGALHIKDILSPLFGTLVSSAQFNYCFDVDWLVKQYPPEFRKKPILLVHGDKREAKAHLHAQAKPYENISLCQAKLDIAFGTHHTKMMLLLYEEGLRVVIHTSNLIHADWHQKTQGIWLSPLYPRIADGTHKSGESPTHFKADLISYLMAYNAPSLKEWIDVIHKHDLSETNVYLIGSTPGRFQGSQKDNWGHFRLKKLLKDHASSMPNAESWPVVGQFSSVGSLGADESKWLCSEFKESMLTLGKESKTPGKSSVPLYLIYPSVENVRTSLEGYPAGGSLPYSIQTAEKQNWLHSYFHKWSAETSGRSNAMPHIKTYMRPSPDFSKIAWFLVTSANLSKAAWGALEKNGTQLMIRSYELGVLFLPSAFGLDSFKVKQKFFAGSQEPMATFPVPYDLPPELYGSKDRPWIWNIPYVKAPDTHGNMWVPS
#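 Tdp1 1 nM final; 15 min RT w/ cpd; substrate 15 nM, 5 min; beads 10 ug/ml, 10 min; AlphaScreen read. Neg ctrl: no enzyme.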
# IL1B secr inh – qHTS for Inhibitors of Inflammasome Signaling: IL-1-beta AlphaLISA Primary Screen. 360,000 tested, 4.7% active. AID 743279, 2014. THP-1 LPS/ATP IL-1B secretion, AlphaLISA, 16 h; stronger effect = lower value. activity change, % at 57.5 µM; in the data active = activity change below about -50%; inconclusive = mostly about -30% to -49%; also: % is scaled to controls: 0 for no effect and ±100 for the full control effect
#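 Secreted IL-1B measured by AlphaLISA bead assay after 16 h compound exposure of THP-1 cells; compounds (final up to 57.5 uM) added 1 h before LPS (250 ng/mL) and ATP (1.25 mM) stimulation; lower signal means less secretion.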
# DT40 TDP1 no CPT – qHTS for Inhibitors of human tyrosyl-DNA phosphodiesterase 1 (TDP1): qHTS in cells in absence of CPT; DT40 Tdp1-/- hTDP1 cells, no CPT, ATP luminescence, 48 h; Potency, µM (top dose mostly 46.2 µM), inactives show top-dose activity change, negative = growth inhibition, hits mostly inhibitors; 420,000 tested, 15% active; also: potency is read from the fitted curve at half-maximal effect; % is scaled to controls: 0 for no effect and ±100 for the full control effect; nearly all actives have a fitted effect of over 55% in size
#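 Stably hTDP1-transfected Tdp1-null chicken DT40 cells were treated with library compounds minus camptothecin and grown for at least 48 hr at 37 °C, after which cellular ATP was quantified by luminescence.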
# TDP1 cell CPT – qHTS for Inhibitors of human tyrosyl-DNA phosphodiesterase 1 (TDP1): qHTS in cells in presence of CPT; chicken DT40 Tdp1-/-;hTDP1 cells + 20 nM CPT, ATP luminescence, 48 h; Potency, µM (highest dose often 46.2 µM), for inactives: at the highest dose activity change, negative = growth inhibition, actives largely listed as inhibitors; 420,000 tested, 12% active; also: potency is read from the fitted curve at half-maximal effect; % is scaled to controls: 0 for no effect and ±100 for the full control effect; nearly all actives have a fitted effect of over 55% in size
#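 Chicken DT40 Tdp1-/- cells stably complemented with human TDP1 were seeded at 400 cells/well in medium containing 20 nM camptothecin, exposed to pin-transferred compounds, and grown at 37 °C for at least 48 hr. Viability was read as ATP luminescence.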
# Starred values were filed as active, the others as inactive; i = inactive; ? = inconclusive; / = no result shown; [ ] = another dose, or the depositor's remark. Unless noted, calls follow the shape of the dose curve; as a rule, active = well fitted curve in the direction sought with a large enough effect; inconclusive = small, poorly fitted or top-dose-only effect, or another doubt; inactive = no such curve, though single readings can be large; an effect the other way counts as inactive or inconclusive.
SMILES,TGFb inhibitor,HepG2 tox,TDP1 block,IL1B secr inh,DT40 TDP1 no CPT,TDP1 cell CPT
CCOc1cccc(C2c3c(oc4ccc(F)cc4c3=O)C(=O)N2CCOC)c1 (centres undefined),?,-27%,-1%,/,-4%,5%
CC(C)(C)n1[nH]c2c3c(ccc2c1=O)C(=O)c1ccccc1C3=O,10µM*,6.3µM*,2%,0,7.3µM*,8.2µM*
Cc1cccc(C)c1NC(=O)NCCc1c[nH]c2ccccc12,13%,-25%,8%,/,?,?
Oc1ccc(Cl)cc1Nc1nc2ccccc2n2cnnc12,-23%,-2%,5%,/,?,-22%
COC(=O)C(C(C)=O)C(NC(=O)OC(C)(C)C)c1ccccc1 (centres undefined),/,/,3%,/,/,/
COc1cccc(Cn2c3ccc(NC(=O)CCc4ccc(F)cc4)cc3c(=O)n2C)c1,?,7%,/,43,3.7µM*,4.6µM*
CCC(=O)N1CCc2cc(Br)cc(S(=O)(=O)N3CCCC(C(=O)Nc4ccc(C(C)C)cc4)C3)c21 (centres undefined),41%,-6%,4%,/,?,-26%
COc1cccc([C@@H]2Oc3ccc(OC)cc3C(=O)[C@H]2OC(=O)NCCc2ccc(OC)c(OC)c2)c1,/,/,5%,/,/,/
Cc1cc(C(=O)CSc2nc3ccccc3[nH]2)c(C)n1CC1CCCO1 (centres undefined),?,-2%,9%,-7,5.2µM*,7.3µM*
C[C@@H]1C[C@H](OC(=O)c2ccccc2O)CC(C)(C)C1,/,/,8%[21 µM],/,/,/
CCc1nc2c(OCCOc3ccc(F)cc3)cccn2c1N(C)C(=O)c1cccs1,-10%,-7%,/,-24,10µM*,18µM*
Cn1c(=O)c2[nH]c(COc3ccc(C(C)(C)C)cc3)nc2n(C)c1=O,-18%,-43%,0%,38,4.6µM*,8.2µM*
O=C(Nc1cccc(Cl)c1)OCC#CCCl,/,/,21%,/,/,/
Cc1ccc(OCc2cc(C(=O)N3CCN(C4CCCC4)CC3)no2)cc1C,-14%,-16%,10%,i,-24%,-25%
N#C/C(=N\Nc1ccc(Cl)cc1)C(=O)c1ccccc1,?,-36%,10%,-52*,10µM*,9.2µM*
Nc1nc2cc(S(=O)(=O)N3CCOCC3)ccc2o1,18%,17%,2%,-3,?,23µM*
Cc1ncc(CO)c2c1Oc1nc(-c3ccccc3)nc(SCC(=O)N3CCOCC3)c1C2,?,-12%,5%,-11,10µM*,18µM*
CCOC(=O)c1c(NC(=O)CSc2nc3ccc(C)cc3[nH]2)sc2c1CC(C)(C)NC2(C)C,?,-29%,7%,-85*,?,?
O=C(COc1ccc(Br)cc1)Nc1cccc2cccnc12,8%,-14%,-2%,/,?,?
Cn1nnnc1Sc1ncnc2scc(Br)c12,2.2µM*,-37%,1%,/,/,/
Cc1cc(C)c(/C([O-])=C(/C(=S)Nc2ccc(SC(F)F)cc2)[n+]2ccccc2)cc1C,-25%,-21%,9%,5,-77%,?
CC(C)n1c(SCC(=O)Nc2nncs2)nnc1C1CC1,-15%,-10%,-4%,-3,22%,9%
CCn1cc(CN2CCC(C(=O)Nc3cccc(-c4cscn4)c3)CC2)cn1,-1%,1%,6%[56.1 µM],-11,-8%,-4%
Cn1cc(-c2cc3n(n2)CCC(=O)N3CCCC(=O)Nc2ccccc2F)c2ccccc21,?,-36%,8%,/,23µM*,?
CCc1ccc(NC(=O)CC2C(=O)N(c3cccc(OC)c3)C(=O)N2C2CCCC2)cc1 (centres undefined),-19%,-20%,3%,/,?,16µM*
SMILES,TGFb inhibitor,HepG2 tox,TDP1 block,IL1B secr inh,DT40 TDP1 no CPT,TDP1 cell CPT
Cc1ccc(-n2ncc3c(N4CCCCC4)ncnc32)cc1,33%,-42%,-8%,/,?,?
Cc1ccc(CNC(=O)c2ccc(CSCc3ccc(C)cc3)o2)cc1,?,-20%,-3%,/,?,?
CC(=O)c1ccc(-c2ccc(C(=O)NCC3CCCO3)o2)cc1 (centres undefined),-7%,11%,-5%[0.505 µM],6,-28%,2%
CC(NC(=O)c1ccc(CSc2nc3ccncc3n2Cc2ccc(F)cc2)cc1)c1ccccc1 (centres undefined),?,-29%,3%,/,?,?
O=C(NC1CC1)[C@@H]1C[C@H](Sc2nc3ccccc3[nH]2)CN1CC1CCCCC1,/,/,/,/,?,-9%
O=C(CSCc1ccc(F)cc1)N1CCc2c([nH]c3ccccc23)C1c1ccc(Cl)cc1 (centres undefined),-12%,-32%,5%,/,?,?
COc1cc(NC(=O)C2CC(c3ccccc3Cl)=NO2)cc(OC)c1OC (centres undefined),-16%,3%,5%,-11,23µM*,16µM*
Cc1nn(-c2ccccc2)c2c1N(CC(=O)N1CCN(c3ccccc3F)CC1)C(=O)CS2,?,-24%,10%,/,?,18µM*
CC(=O)Nc1ccc(NC(=O)C(C)OC(=O)/C=C/c2cnc3ccccc3n2)cc1 (centres undefined),-2%,-3%,/,-1,-5%,-22%
CC(=O)Nc1nonc1-c1nc2ccccc2n1Cc1ccccc1Br,45%,-16%,7%,/,15µM*,16µM*
COC(=O)CSc1nnc(-c2ccco2)n1Cc1ccco1,-6%,0%,-2%,31,9%,-15%
CCCOc1ccc(-c2nc3ccc(Br)cc3c(=O)o2)cc1,2%,-6%,4%[2.28 µM],/,-9%,-6%
Cc1ccc(C(=O)Nc2c(C(=O)NCc3ccc(Cl)cc3)sc3nc(C)cc(C)c23)cc1,/,-10%,-2%,/,13µM*,9.2µM*
